Laboratory results as given in PubChem BioAssay AID878 (University of Pittsburgh Molecular Library Screening Center, 2007).
Among all 200,000 compounds or so, about 65 (0.03%) were called active.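 Rule for the calls: active = activation of at least 50% relative to the plate's high and low controls in the primary single-dose screen; inactive = activation below 50%.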 For the sample, actives were picked, then their nearest neighbours and some compounds at random.

assay: compounds producing H2O2 with reducing agent – biochemical, NIH compound library profiling, artefact control for MLSCN library redox annotation, primary screen (AID 878); conditions: DTT-dependent redox cycling H2O2, phenol red/HRP absorbance; at 10 µM; active compounds read high; 100% = 100 µM peroxide control, 0% = buffer;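 note: compound incubated with DTT at 0.8 mM final as the reducing agent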

activation, inactive:
O=C(CN(C(=O)c1csnn1)c1cccc(F)c1)NCc1ccc(F)cc1 0.3%
C=C(C)CNC(=S)N/N=C/c1ccccc1OCC(=O)O -0.31%
COc1ccc(NC(=O)c2ccccc2[N+](=O)[O-])cc1OC 0.48%
O=C(Nc1ccc(Br)cn1)c1ccc([N+](=O)[O-])o1 -1.5%
Cc1cc(C)c(C#N)c(N2CCC(C(N)=O)CC2)n1 -1.8%
O=C(NN1C(=O)C2C3C=CC(C3)C2C1=O)c1ccco1 (stereo not given) -0.88%
COc1ccccc1CC(NC(C)=O)C(=O)NC1CCN(C(=O)Nc2ccccc2Cl)CC1 (stereo not given) -0.13%
CCn1c(SCC(=O)N(C)C2CCS(=O)(=O)C2)nnc1-c1cccs1 (stereo not given) -1.15%
COC(=O)c1nc(NC(=O)c2ccc(C(C)(C)C)cc2)n[nH]1 -0.33%
O=C(C1CCN(S(=O)(=O)c2ccc(Br)s2)CC1)N1CCN(C2CCCCC2)CC1 0.46%
CSCCNCc1cn(-c2ccc(F)cc2F)nc1-c1ccccc1C 0.48%
COC(=O)Cc1ccc(OCC(=O)Nc2ccc(OC(F)(F)F)cc2)cc1 0.09%
O=C1/C(=C\c2ccccc2Cl)SC(=S)N1CCC(=O)N1CCCc2ccccc21 -0.64%
CC(C)Oc1ccc(/C=C(\NC(=O)/C=C/c2ccco2)C(=O)NCCc2nc3ccccc3[nH]2)cc1 0.27%
O=C(NN1C(=O)C2C3C=CC(O3)C2C1=O)c1ccccc1 (stereo not given) -0.16%
COc1cc2c3c(c1)/C(=C1/SC(=S)NC1=O)C(=O)N3C(C)(C)C=C2C -0.69%
CN(C)c1ccc(/C=N/NC(=O)c2ccc(Cn3cc(Br)cn3)o2)cc1 -0.04%
COCC(C)NC(=O)CSc1nc2nn(-c3ccccc3)c(=O)c-2c2n1CCCCC2 (stereo not given) -1.27%
CN(C)C(=O)c1ccc2c(c1)C1C3CCC(C3)C1C(c1ccccc1)N2 (stereo not given) -0.17%
N=c1n(CCc2ccccc2)c2ccccc2n1Cc1ccccc1F -0.46%
COc1ccc(C2NC(=S)NC3=C2CCc2ccccc23)cc1OC (stereo not given) 0.96%
CCCn1c(N)c(C(=O)CSc2nc3ccccc3c(=O)n2-c2ccc(OC)cc2)c(=O)[nH]c1=O 0.00314%
CC(C)c1nccn1S(=O)(=O)c1cc([N+](=O)[O-])ccc1Cl 1.71%
O=c1cc(-c2ccccc2)[nH]c2cc(F)ccc12 -0.1%
COc1ccccc1N1CCN(CC(=O)NCCc2ccc(S(N)(=O)=O)cc2)CC1 0.00253%
COc1ccc(OC)c(-c2csc(NC(=O)C3=NNC(=O)CC3)n2)c1 -1.87%
COc1ccc(OCC(=O)Nc2cc(C)c(Cl)cc2OC)c([N+](=O)[O-])c1 0.12%
CC1CCN(S(=O)(=O)c2ccc3ncn(CC(=O)N(C)C4CCCCC4)c(=O)c3c2)CC1 -2.09%
CCc1nc2ccccc2c(C(=O)OC2CCCCC2=O)c1C (stereo not given) 0.11%
CCOC(=O)C1(Cc2cccc(OC)c2)CCN(C(C)COC)CC1 (stereo not given) -0.66%
O=C(CSc1nnc(-c2ccncc2)o1)NCc1ccc(Cl)cc1 -0.01%
CC(C)(C)CN1CCNC(=O)C1CC(=O)NC1Cc2ccccc2C1 (stereo not given) -0.72%
Cc1cccc(NC(=S)N(CCN(C)C)C(C)c2ccco2)c1 (stereo not given) 0.05%
CC(C)(C)[C@H]1C=C(C(=O)NCc2ccccc2)O[C@@H](OCc2ccc(CO)cc2)C1 -1.79%
CCC(C)(C)NC(=O)c1cc([N+](=O)[O-])ccc1N1CCCCC1 -0.54%
CCCn1nc(Oc2nc(NC(C)C)nc(N(C)C)n2)ccc1=O 0.03%
Nc1c(-c2ccc(F)cc2)cnc2ncnn12 1.8%
O=C(CN1CCN(C/C=C/c2ccccc2)CC1)Nc1ccc(F)cc1F -0.37%
O=C(CP(=O)(c1ccccc1)c1ccccc1)N1CCOCC1 0.42%
CC(=O)C1=C(C)NC2=C(C(=O)CC(C)(C)C2)C1C (stereo not given) -0.01%
CN1C(=O)/C(=C/c2ccco2)SC1=Nc1cccc(C(=O)O)c1 -0.55%
Cc1cccc(-n2c(Cc3cc(=O)[nH]c(=O)[nH]3)nnc2SCC(=O)Nc2cccc(C(F)(F)F)c2)c1 0.37%
Cc1ccc(OCC(=O)NNC(=S)NCc2ccccc2)cc1 0.08%
CN(C)Cc1ccc(F)cc1Sc1cc(Cl)ccc1Cl -0.14%
CCOc1cc(CNn2c(C)nnc2SCC(=O)NC(C)(C)C)ccc1OCC(=O)NC(C)(C)C -0.27%
CC1=NNC(=O)C1CCC(=O)N/N=C\c1ccc(Cl)c(Cl)c1 (stereo not given) -0.00164%
Cc1ccc2nc(-c3ccccn3)cc(C(=O)Nc3ccc4c(c3)OCO4)c2c1 4.14%
Cc1ccccc1-n1nc(SCC(=O)O)sc1=S -0.13%
CC(=O)Nc1ccccc1C(=O)C(=O)Nc1ccc(F)cc1 -3.37%
CN(C)/C=C/C(=O)c1cnc2sccn2c1=O 0.12%
